PolyA inh: yeast polyadenylation inhibition | S. cerevisiae SKY197-pL101 polyadenylation reporter, beta-gal luminescence; efflux-impaired pdr1/pdr3 knockout yeast; score 100 = 6 SD above DMSO | activity score, % at 12 µM | 300,000 compounds, 0.02% hits | AID 1875;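 active = lowest replicate activity score at least 50, where 100 means six control SD above control mean; inconclusive = lowest score under 50 but half or more replicates reach 50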;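 note: yeast exposed to compound for 9 h at 30 °C; higher score means more reporter readthrough which indicates perturbed polyadenylation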
NALP3 yeast inh: blocks the NALP3 inflammasome reconstituted in yeast; Yeast reconstituted NLRP3/ASC/caspase-1, beta-gal luminescence, 24 h; AID 2825; 330,000 compounds, 0.39% hits; inhibition, % at 10 µM;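 active = inhibition of 50% or more; inactive = inhibition below 50%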
NALP1 inh: blocks the NALP1 inflammasome reconstituted in yeast; AID 2071; 280,000 compounds, 0.61% hits; inhibition, % at 10 µM; S. cerevisiae NALP1/ASC/caspase-1 growth, X-gal OD620, 72 h; in the data active = inhibition mostly above about 24%, no sharp cut-off; inactive = mostly below about 32%
SUMO Mot1 rescue: blocks SUMOylation pathway, rescuing yeast Mot1-301 growth. S. cerevisiae Mot1-301 growth rescue, ATP luminescence, 38.5C; percent above DMSO median, 100 means doubled. growth rescue, % at 18.8 µM. 320,000 compounds, 1% hits. AID 2716;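 active = every valid replicate shows activation above 250% relative to neutral control wells; inactive = the rest, any valid replicate at or below 250%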
NALP3 confirm: confirmation of NALP3 inhibitors in yeast. shares compounds with NALP3 yeast inh. yeast expressing human NALP3, luminescence. inhibition, % at 10 µM. 1,300 compounds, 81% hits. AID 435006; in the data active = inhibition above about 48%
Casp1-ASC yeast: caspase-1-ASC yeast counter-screen hit | yeast expressing Caspase-1-ASC, luminescence counter screen | shares compounds with NALP3 yeast inh | inhibition, % at 10 µM | 1,000 compounds, 66% hits
NALP3 yeast rt: confirmation retest of NALP3 inhibitors in yeast | shares compounds with NALP3 yeast inh | yeast expressing human NALP3, luminescence read-out | inhibition, % at 10 µM | 1,000 compounds, 53% hits | AID 488794
Each line names hits and unclear results; the compound was inactive in the other large screens (follow-up assays come after a bar, where shown). An excerpt weighted towards active compounds, which were near 1.8% of everything screened. Cut-off read from the data, not from the text of the source, unless noted: active = inhibition above about 50%; inactive = the rest.

Cc1ccc(C(=O)Oc2cccc(NC(=O)c3cccs3)c2)cc1S(=O)(=O)N1CCOCC1	none
COc1ccccc1CNC(=O)COc1cccnc1[N+](=O)[O-]	none
CC(C)CCNC(=O)c1ccc(-c2ccccc2)cc1	NALP3 yeast inh 52 | NALP3 confirm 61 | Casp1-ASC yeast inactive | NALP3 yeast rt inactive
COc1ccc(NC(=O)CNC(=O)c2ccc([N+](=O)[O-])cc2)cc1	none
COc1ccc(-n2c(SCC(=O)Nc3cc(C)on3)nc3c([nH]c4ccccc43)c2=O)cc1OC	none
C[C@@H]1CN([C@H](C)CO)C(=O)c2cc(NC(=O)c3ccncc3)ccc2O[C@@H]1CN(C)C(=O)Nc1ccccc1	none (no result: PolyA inh, NALP1 inh)
Cc1cc(CN2CCC(N3CCC(C(=O)NC4CC4)CC3)CC2)cc(C)c1O	none
O[C@@H]1[C@@H](O)C=C2CCN3Cc4cc5c(cc4[C@H]1C23)OCO5 (stereo partly specified)	NALP3 yeast inh 63.8 (no result: PolyA inh, NALP1 inh) | NALP3 confirm 79.1 | Casp1-ASC yeast 59.7 | NALP3 yeast rt 57.9
Cc1cccc(CSCCNC(=O)Nc2ccccc2)c1	none
CCc1sc(C(=O)Nc2nc(C)cs2)cc1C	NALP3 yeast inh 56.1 (no result: SUMO Mot1 rescue) | NALP3 confirm 72.2 | Casp1-ASC yeast 65.5 | NALP3 yeast rt 54.2
CN1/C(=C\C(=O)c2cccs2)Sc2ccccc21	NALP3 yeast inh 62 | NALP3 confirm inactive
CCCNC(=O)c1ccc(N2CC3CC(C2)c2cccc(=O)n2C3)c(NC(=O)Nc2ccc(CC)cc2)c1 (stereo unspecified)	none
c1ccc(CSc2nnc(-c3cccs3)n2Cc2ccco2)cc1	none (no result: SUMO Mot1 rescue) | NALP3 confirm inactive
Cc1cc(NC(=O)/C=C/c2ccccc2)no1	NALP3 yeast inh 50 | NALP3 confirm 68 | Casp1-ASC yeast inactive | NALP3 yeast rt inactive
O=C(c1cc(-c2cccc(Cl)c2)on1)N1CCN(c2ccccc2)CC1	none
COc1ccccc1NC(=O)C(=O)NCc1ccccc1Cl	none
O=c1c2cc(Cl)ccc2nc(-c2ccc([N+](=O)[O-])cc2)n1O	NALP3 yeast inh 64.8 | NALP3 confirm 67.8 | Casp1-ASC yeast inactive | NALP3 yeast rt 58.4
COc1ccc(-c2nc3ccccc3s2)cc1NC(C)=O	NALP3 yeast inh 51.3 | NALP3 confirm inactive | Casp1-ASC yeast inactive | NALP3 yeast rt inactive
O=c1c2ccccc2nc(-c2ccccc2Cl)n1O	none
NCCOc1ccccc1OCCN	none
Cc1nn(-c2ccccc2)cc1C(=S)Nc1ccccc1	NALP3 yeast inh 52 | NALP3 confirm 63 | Casp1-ASC yeast 57 | NALP3 yeast rt 58
CC(=O)CSc1nc(N)c(C#N)c(-c2cccs2)c1C#N	none
CCNCCNC(=O)c1c(O)c2cccc3c2n(c1=O)CCC3	NALP3 yeast inh 53 (no result: SUMO Mot1 rescue) | NALP3 confirm 74 | Casp1-ASC yeast inactive | NALP3 yeast rt inactive
O=C(O)Cn1c(-c2cscn2)nc2ccccc21	none
COc1ccccc1-c1oc2ccccc2c1C#CC(C)(C)O	NALP3 yeast inh 72 (no result: PolyA inh, NALP1 inh) | NALP3 confirm 59 | Casp1-ASC yeast 71 | NALP3 yeast rt 60
COC(=O)CN(c1ccc(C)cc1)S(=O)(=O)c1ccc(F)cc1	NALP3 yeast inh 58.0 | NALP3 confirm 55.3
CC(CN1CCCC1)OC(=O)C(c1ccccc1)c1ccccc1 (stereo unspecified)	none
COc1cc(C)c(S(=O)(=O)N2CCCC2)cc1C	NALP3 yeast inh 77 | NALP3 confirm 83 | Casp1-ASC yeast 87 | NALP3 yeast rt 65
CCn1cc(C(c2ccccc2)C(C(C)=O)[N+](=O)[O-])c2ccccc21 (stereo unspecified)	none
COc1ccc(-c2cc(C3CCN(Cc4ccc([N+](=O)[O-])cc4)CC3)[nH]n2)cc1	none
C[C@H](CCC(=O)O)[C@H]1CC[C@H]2[C@@H]3CC[C@@H]4C[C@H](O)CC[C@]4(C)[C@H]3CC[C@]12C	NALP3 yeast inh 71.9 (no result: PolyA inh, NALP1 inh) | NALP3 confirm 77.5 | Casp1-ASC yeast 78.2 | NALP3 yeast rt 61.5
Oc1c(I)cc(Cl)c2cccnc12	NALP3 yeast inh 59.0, NALP1 inh 70.0 | NALP3 confirm 68.2 | Casp1-ASC yeast 71.7 | NALP3 yeast rt 78.5
CCCCOC(=O)Nc1nnc(CCc2ccccc2)s1	NALP3 yeast inh 52.5 | NALP3 confirm inactive
CC1CCCC(C)N1/N=C/c1ccccc1F (stereo unspecified)	none
COC(=O)Cn1c(=O)c(C(=O)CCl)c(N)n(Cc2ccccc2)c1=O	none (no result: NALP1 inh)
COc1ccc(C(=O)COC(=O)c2c(-c3ccccc3)noc2C)c(OC)c1	none (no result: NALP1 inh)
COc1ccc(S(=O)(=O)CCC(=O)N(C)c2ccc(OC)cc2OC)cc1	none
CC(C)COc1ccc(CSCCNC(=S)Nc2ccccc2)cc1	NALP3 yeast inh 53.2 | NALP3 confirm 80.4 | Casp1-ASC yeast 58.0 | NALP3 yeast rt inactive
O=C(O)c1ccccc1-c1nc2cc(Cl)ccc2c(=O)n1O	none
CCOc1cc(C)c(S(=O)(=O)N2CCCCC2)cc1C	NALP3 yeast inh 74 | NALP3 confirm 76 | Casp1-ASC yeast 80 | NALP3 yeast rt 65
O=c1[nH]c2ccc(S(=O)(=O)NCc3ccccn3)cc2s1	none
Clc1ccccc1OCCn1cnc2ccccc21	NALP3 yeast inh 75.8, NALP1 inh 30.0 (no result: SUMO Mot1 rescue) | NALP3 confirm 83.5 | Casp1-ASC yeast 78.8 | NALP3 yeast rt 63.2
Brc1ccc2[nH]ncc2c1	NALP3 yeast inh 53 | NALP3 confirm inactive | Casp1-ASC yeast 60 | NALP3 yeast rt inactive
O=C(Cc1c[nH]c2ccccc12)N1CCc2ccccc21	NALP3 yeast inh 62.0 | NALP3 confirm inactive | Casp1-ASC yeast 60.0 | NALP3 yeast rt 59.8
CCC(=Nc1ccccc1O)C1=C(O)CC(c2ccccc2)CC1=O (stereo unspecified)	NALP3 yeast inh 62 | NALP3 confirm 74 | Casp1-ASC yeast 55 | NALP3 yeast rt 56
c1cc(-c2cc3cc4c(cc3cn2)OCO4)cs1	NALP3 yeast inh 57.3 (no result: PolyA inh, NALP1 inh) | NALP3 confirm 51.3 | Casp1-ASC yeast inactive | NALP3 yeast rt inactive
CSc1cccc(CN2CCCC(CO)(Cc3cccc(Cl)c3)C2)c1 (stereo unspecified)	none
CCN(Cc1ccccc1)C(c1ccccn1)c1nnnn1C1CCCCC1 (stereo unspecified)	none (no result: SUMO Mot1 rescue)
O=C(CN1CCN(c2ccc(Cl)cc2)CC1)Nc1cccc(F)c1	none
CC(=C/c1ccccc1)/C=N/NC(=O)c1cccs1	NALP3 yeast inh 56 | NALP3 confirm inactive
COc1ccc(-n2cccc2C=O)cc1	none
COc1ccc(CCNC(=O)c2cccc([N+](=O)[O-])c2)cc1OC	none (no result: NALP1 inh)
COc1ccccc1-c1oc2ccccc2c1C#CCO	none (no result: PolyA inh, NALP1 inh)
CCCCNC(=O)[C@]1(C)CCC[C@@]2(C)C3CC[C@@]4(C)C[C@]3(CCC21)CC4=O (stereo partly specified)	NALP3 yeast inh 54 (no result: PolyA inh, NALP1 inh) | NALP3 confirm 50 | Casp1-ASC yeast 60 | NALP3 yeast rt 53
CCN(CC)S(=O)(=O)c1cc(OC)c(Cl)cc1Cl	NALP3 yeast inh 54.7 | NALP3 confirm 64.4 | Casp1-ASC yeast 52.8 | NALP3 yeast rt 50.0
O=C(c1ccncc1)N1CCN(S(=O)(=O)c2cccc(F)c2)CC1	none

Screening data (PubChem)
